This is an account of results in PubChem BioAssay (Tox21).

A short description of experiment [1]: qHTS assay to identify small molecule agonists of the peroxisome proliferator-activated receptor delta (PPARd) signaling pathway - cell viability counter screen (AID 743211). Further: nearly all actives have a fitted effect of over 55% in size. The procedure, abridged:
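Viability was measured as CellTiter-Glo luminescence (30 min, room temperature) in the same wells as the beta-lactamase readout. GeneBLAzer PPARd UAS-bla HEK293H cells received compound after 5 h plating and were incubated 17 h at 37 C.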
(Quantitative high-throughput screening tests each substance at several concentrations.)

In experiment [2] the target is Peroxisome proliferator-activated receptor delta (Homo sapiens) (UniProt Q03181). Description: qHTS assay to identify small molecule agonists of the peroxisome proliferator-activated receptor delta (PPARd) signaling pathway (AID 743212; calls by dose curve). An outline of the steps:
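HEK293H PPARd-bla cells; 5 h preincubation 37 C/5% CO2; compound (DMSO) 37 C; LiveBLAzer B/G FRET substrate 2 h RT; fluorescence intensity.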

Experiment [3] in a line: qHTS assay to identify small molecule antagonists of the peroxisome proliferator-activated receptor delta (PPARd) signaling pathway - cell viability counter screen (AID 743213). Further: nearly all actives have a fitted effect of over 50% in size. The procedure, abridged:
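Cytotoxicity counter screen: CellTiter-Glo luminescence read 30 min after addition, in the same wells as the reporter assay. There, PPARd UAS-bla HEK293H cells (3000/well) were treated 17 h at 37 C with compound and 300 nM L165041.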

Experiment [4] concerns the target Peroxisome proliferator-activated receptor delta (Homo sapiens) (UniProt Q03181). Description: qHTS assay to identify small molecule antagonists of the peroxisome proliferator-activated receptor delta (PPARd) signaling pathway (AID 743215; active means well fitted inhibition curve with a large enough effect in the signal ratio in the repeat runs, not every such curve was filed as active; the % refers to the signal ratio;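 further: cells stimulated with agonist L165041 at 300 nM final during compound exposure; series mostly up to about 62 µM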). An outline of the steps:
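Inhibition of L165041-driven (300 nM final) PPARd signaling is scored in HEK293H UAS-bla cells. Exposure lasts 17 h at 37 C; beta-lactamase activity is then read by FRET substrate fluorescence after 2 h at room temperature.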

Experiment [5] in a line: qHTS assay to identify small molecule agonists of the farnesoid-X-receptor (FXR) signaling pathway - cell viability counter screen (AID 743218). Further: nearly all actives have a fitted effect of over 45% in size. The procedure, abridged:
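Cytotoxicity counter-screen run in parallel, same wells: FXR-UAS-bla HEK 293T cells dosed 16 h at 37 C, viability read by CellTiter-Glo luminescence after 30 min at room temperature.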

In experiment [6] the target is Bile acid receptor (Homo sapiens) (UniProt Q96RI1). Description: qHTS assay to identify small molecule agonists of the farnesoid-X-receptor (FXR) signaling pathway (AID 743220; active means well fitted activation curve with a large enough effect in the signal ratio in the repeat runs, not every such curve was filed as active; the % refers to the signal ratio). The procedure, abridged: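 Beta-lactamase reporter under UAS control in GeneBLAzer FXR HEK 293T cells (5000/well) measured with LiveBLAzer FRET substrate after 2 h at room temperature. Compound exposure lasted 16 h at 37C.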

The nature of experiment [7]: qHTS assay to identify small molecule antagonists of the farnesoid-X-receptor (FXR) signaling pathway - cell viability counter screen (AID 743221; active means well fitted cell-killing curve with a large enough effect in the repeat runs, not every such curve was filed as active; further: nearly all actives have a fitted effect of over 50% in size). The procedure, abridged: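 Cytotoxicity counter screen run in the FXR-bla reporter wells: HEK 293T cells exposed to compound with 50 uM (final) chenodeoxycholic acid for 16 h, 37 C, then viability measured by CellTiter-Glo luminescence after 30 min, room temperature.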

Experiment [8] is described as follows: qHTS assay to identify small molecule agonists of the vitamin D receptor (VDR) signaling pathway - cell viability counter screen (AID 743224). Further: series mostly up to about 63 µM; nearly all actives have a fitted effect of over 50% in size. The procedure, abridged: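 Viability is measured in the same wells as the VDR-bla reporter assay: after 16 h compound treatment and 2 h substrate loading, CellTiter-Glo is added and luminescence read 30 min later.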

A short description of experiment [9]: qHTS assay to identify small molecule antagonists of the vitamin D receptor (VDR) signaling pathway - cell viability counter screen (AID 743225). Further: nearly all actives have a fitted effect of over 50% in size. An outline of the steps: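 Cytotoxicity counter screen read by CellTiter-Glo luminescence (30 min, room temperature) in the same wells as the VDR-bla antagonist readout. HEK 293T VDR-UAS-bla cells had 16 h at 37C with compound and 3 nM (final) 1-alpha,25-dihydroxyvitamin D3, then 2 h with FRET substrate.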

Experiment [10] in a line: qHTS assay to identify small molecule agonists of the NFkB signaling pathway - cell viability counter screen (AID 1159515; calls by dose curve; further: series mostly up to about 61 µM; nearly all actives have a fitted effect of over 55% in size). An outline of the steps:
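Multiplexed viability readout: after the 5 hr compound exposure and 1.5 hr FRET substrate step, CellTiter-Glo reagent went into the same NFkB-bla ME-180 wells; ATP luminescence was measured after 30 min at room temperature.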

Experiment [11] in a line: qHTS assay to identify small molecule agonists of the endoplasmic reticulum stress response signaling pathway (AID 1159516; active means well fitted activation curve with a large enough effect in the signal ratio in the repeat runs, not every such curve was filed as active; the % refers to the signal ratio). The procedure, abridged: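 Tox21 10K library screened in quantitative HTS format on ESRE-bla HeLa cells, a beta-lactamase reporter under ER stress response element control; 5 hr treatment, FRET read.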
The nature of experiment [12]: qHTS assay to identify small molecule agonists of the endoplasmic reticulum stress response signaling pathway - cell viability counter screen (AID 1159517; calls by dose curve). The procedure, abridged: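 HeLa cells carrying an ESRE-driven beta-lactamase reporter receive compound for 5 hr at 37 C. Cell viability is then gauged with CellTiter-Glo by luminescence, 30 min at room temperature.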

The nature of experiment [13]: qHTS assay to identify small molecule antagonists of the retinoid-related orphan receptor gamma (ROR-gamma) signaling pathway - cell viability counter screen (AID 1159520). Further: nearly all actives have a fitted effect of over 50% in size. The procedure, abridged:
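Cytotoxicity was read from cellular ATP (CellTiter-Glo luminescence) after 16 hr at 37 C with 1 uM doxycycline induction. The inducer was added 2 hr after compound transfer to Tet-on ROR gamma CHO cells.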

Experiment [14] has as its target Nuclear receptor ROR-gamma (Homo sapiens) (UniProt P51449). Nature of the experiment: qHTS assay to identify small molecule antagonists of the retinoid-related orphan receptor gamma (ROR-gamma) signaling pathway (AID 1159521; further: nearly all actives have a fitted effect of over 50% in size; further: potency means the concentration at half of the fitted maximal effect). The procedure, abridged:
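Antagonist read-out: drop in luminescence (ONE-Glo) from an RORE-LUC reporter in CHO cells with doxycycline-inducible ROR-gamma; 2 hr compound pretreatment, 1 uM doxycycline, 16 hr incubation at 37 C.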

Experiment [15] is described as follows: qHTS assay to identify small molecule agonists of the AP-1 signaling pathway - cell viability counter screen (AID 1159525; calls by dose curve; further: nearly all actives have a fitted effect of over 55% in size). An outline of the steps:
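Luminescent ATP readout (Cell Titer Glo, 30 min RT), normalised to DMSO and tetra n-octyl ammonium bromide controls. Cells were ME-180 AP-1-bla in 0.5% dialyzed FBS Opti-MEM, with a 5 h, 37 °C compound exposure.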

Experiment [16] in a line: qHTS assay to identify small molecule agonists of the AP-1 signaling pathway (AID 1159526; calls by dose curve).
The target in experiment [17] is Vitamin D3 receptor (Homo sapiens) (UniProt P11473). Description: qHTS assay to identify small molecule agonists of the vitamin D receptor (VDR) signaling pathway (AID 743222; calls by dose curve). The procedure, abridged: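 Quantitative HTS agonist-mode screen: compounds in DMSO were pin-transferred onto VDR-bla cells and incubated 16 h at 37C, 5% CO2. Reporter activity was detected with LiveBLAzer B/G FRET substrate after 2 h at room temperature.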

The target is the same in experiment [18]. Nature of the experiment: qHTS assay to identify small molecule antagonists of the vitamin D receptor (VDR) signaling pathway (AID 743223; active means well fitted inhibition curve with a large enough effect in the signal ratio in the repeat runs, not every such curve was filed as active; the % refers to the signal ratio). An outline of the steps:
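Antagonist mode: compound added to VDR-bla cells alongside agonist 1alpha,25-dihydroxyvitamin D3 (3 nM final), incubation 16 h at 37C. Read-out is LiveBLAzer FRET fluorescence, 2 h at room temperature.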

In experiment [19] the target is Retinoic acid receptor RXR-alpha (Homo sapiens) (UniProt P19793). Nature of the experiment: qHTS assay to identify small molecule agonists of the RXR signaling pathway (AID 1159527; calls by dose curve; further: nearly all actives have a fitted effect of over 35% in size; further: potency means the concentration at half of the fitted maximal effect). The procedure, abridged:
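Agonist-mode beta-lactamase reporter assay: HEK 293T RXR-alpha-UAS-bla cells treated 16 hr at 37 C with compounds, 9-cis retinoic acid as positive control. LiveBLAzer FRET substrate, 405 nm excitation, 460/530 nm emission.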

The target of experiment [20] is Bile acid receptor (Homo sapiens) (UniProt Q96RI1). Description: qHTS assay to identify small molecule antagonists of the farnesoid-X-receptor (FXR) signaling pathway (AID 743217; active means well fitted inhibition curve with a large enough effect in the signal ratio in the repeat runs, not every such curve was filed as active; the % refers to the signal ratio). An outline of the steps: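 Antagonist mode against 50 uM (final) chenodeoxycholic acid stimulation in FXR-bla HEK 293T cells, 16 h at 37 °C. Inhibition detected as reduced beta-lactamase activity via LiveBLAzer B/G FRET fluorescence after 2 h at room temperature.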

Results filed as inconclusive are left out. Calls of active or inactive are those of the source. Unless noted, the call rests on the fitted dose curve; in most records, active means well fitted curve in the direction sought with a large enough effect in the repeat runs; inconclusive means weak or mixed curves; inactive means no such curve, though single readings can be large; an effect the other way counts as inactive or inconclusive.

Sequence of Vitamin D3 receptor (Homo sapiens) (P11473 whole entry, looked up): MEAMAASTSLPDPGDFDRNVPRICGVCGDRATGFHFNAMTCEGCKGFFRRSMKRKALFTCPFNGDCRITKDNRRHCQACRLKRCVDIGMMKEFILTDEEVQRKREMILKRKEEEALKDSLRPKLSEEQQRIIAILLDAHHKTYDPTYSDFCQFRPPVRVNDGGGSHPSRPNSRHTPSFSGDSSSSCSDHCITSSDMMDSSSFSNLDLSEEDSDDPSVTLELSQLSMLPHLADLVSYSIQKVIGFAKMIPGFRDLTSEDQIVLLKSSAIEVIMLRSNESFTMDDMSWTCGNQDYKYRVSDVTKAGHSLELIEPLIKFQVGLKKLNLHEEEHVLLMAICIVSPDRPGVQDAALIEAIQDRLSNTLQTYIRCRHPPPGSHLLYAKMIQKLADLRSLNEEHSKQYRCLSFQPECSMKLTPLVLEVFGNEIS
Sequence of Peroxisome proliferator-activated receptor delta (Homo sapiens) (Q03181 whole entry, looked up): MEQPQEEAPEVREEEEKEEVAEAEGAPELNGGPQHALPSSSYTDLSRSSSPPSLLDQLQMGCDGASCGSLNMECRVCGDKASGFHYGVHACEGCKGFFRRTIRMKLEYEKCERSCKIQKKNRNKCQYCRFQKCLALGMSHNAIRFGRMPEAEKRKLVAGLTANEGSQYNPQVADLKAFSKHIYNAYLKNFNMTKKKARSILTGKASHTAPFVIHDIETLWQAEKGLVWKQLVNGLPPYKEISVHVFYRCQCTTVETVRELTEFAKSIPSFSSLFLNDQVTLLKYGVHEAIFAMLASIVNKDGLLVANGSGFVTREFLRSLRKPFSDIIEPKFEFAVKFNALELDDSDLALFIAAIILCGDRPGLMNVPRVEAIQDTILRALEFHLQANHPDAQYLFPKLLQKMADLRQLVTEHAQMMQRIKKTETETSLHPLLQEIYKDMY
Sequence of Bile acid receptor (Homo sapiens) (Q96RI1 whole entry, looked up): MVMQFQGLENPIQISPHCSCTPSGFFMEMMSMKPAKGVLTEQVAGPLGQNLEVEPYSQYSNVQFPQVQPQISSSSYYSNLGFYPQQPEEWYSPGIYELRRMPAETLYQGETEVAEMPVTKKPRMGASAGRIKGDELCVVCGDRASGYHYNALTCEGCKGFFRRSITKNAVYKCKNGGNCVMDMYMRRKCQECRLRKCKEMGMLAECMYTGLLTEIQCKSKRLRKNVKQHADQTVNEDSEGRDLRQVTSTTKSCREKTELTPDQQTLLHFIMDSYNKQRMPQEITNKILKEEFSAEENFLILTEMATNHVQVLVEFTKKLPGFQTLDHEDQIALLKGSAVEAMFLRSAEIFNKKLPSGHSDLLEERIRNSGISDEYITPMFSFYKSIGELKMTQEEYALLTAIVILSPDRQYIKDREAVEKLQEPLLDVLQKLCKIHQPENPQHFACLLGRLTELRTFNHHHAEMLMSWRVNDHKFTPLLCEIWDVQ
Sequence of Retinoic acid receptor RXR-alpha (Homo sapiens) (P19793 whole entry, looked up): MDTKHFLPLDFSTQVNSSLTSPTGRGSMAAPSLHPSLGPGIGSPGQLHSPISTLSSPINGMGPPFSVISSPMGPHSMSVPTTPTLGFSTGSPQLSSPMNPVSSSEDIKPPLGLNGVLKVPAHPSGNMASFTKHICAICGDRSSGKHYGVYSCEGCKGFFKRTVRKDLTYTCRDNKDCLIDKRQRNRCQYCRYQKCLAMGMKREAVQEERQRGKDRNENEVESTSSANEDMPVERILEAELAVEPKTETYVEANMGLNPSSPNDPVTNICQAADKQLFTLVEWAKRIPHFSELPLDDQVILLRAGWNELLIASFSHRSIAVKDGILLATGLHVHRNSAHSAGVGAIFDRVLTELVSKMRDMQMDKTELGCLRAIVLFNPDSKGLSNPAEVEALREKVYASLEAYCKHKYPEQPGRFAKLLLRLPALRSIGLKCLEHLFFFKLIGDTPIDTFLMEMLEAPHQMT

Consider `O=c1[nH]cnc2ccccc12`, for which the Potency entry in experiment [1], in experiment [3], in [5], in [7], in [8] and in experiment [9] was “inactive” throughout. The Potency entry in experiment [10], in experiment [11], in experiment [13], in experiment [14], in experiment [15] and in experiment [16] was “inactive” in each case. Besides, the call in experiment [2], in [4], in [6] and in experiment [12] was inactive.

As for `Cc1nc2ccccc2n1Cc1ccc(Cl)cc1`, the Potency entry in [1], in experiment [10], in experiment [11], in experiment [13], in experiment [15] and in [16] was “inactive” throughout. The result in [12] was inactive. The Potency in experiment [14] was 2.66 µM (active).

Turning to `CC(=O)OCCc1ccccc1`, the Potency result in experiment [1], in experiment [3], in experiment [5], in experiment [7], in experiment [18] and in experiment [8] was “inactive” in each case. Besides, the Potency result in experiment [10], in experiment [11], in experiment [13], in experiment [14], in experiment [15] and in experiment [16] was “inactive” throughout. The compound was classed as inactive in [2], in experiment [17] and in experiment [12].

On to `COC(=O)C(C)=O`, for which the Potency entry in experiment [1], in [3], in experiment [5], in experiment [7], in experiment [18] and in experiment [8] was “inactive” each time. Also, the Potency result in [9], in experiment [10], in experiment [11], in experiment [13], in experiment [14] and in experiment [15] was “inactive” in each case. For the same compound, the Potency result in [16] and in [19] was “inactive” throughout. Also, the result in experiment [2], in experiment [17] and in experiment [12] was inactive.

Regarding `NCCCOCCOCCOCCCN`, the Potency result in experiment [1], in [3], in experiment [5], in [7], in experiment [8] and in experiment [9] was “inactive” each time. The Potency entry in [10], in [11], in experiment [13], in experiment [15] and in experiment [16] was “inactive” throughout. Also, the result in experiment [17] and in experiment [12] was inactive. The Potency is 17.2 µM (active) in experiment [14] and 43.6 µM (active) in experiment [19].

Regarding `CCCCC(CC)(CO)CO`, the Potency result in [1], in [3], in experiment [5], in [7], in experiment [18] and in experiment [8] was “inactive” throughout. Moreover, the Potency result in experiment [9], in [10], in experiment [11], in experiment [13], in experiment [14] and in experiment [15] was “inactive” each time. Further, in [16], the Potency result was “inactive”. Besides, the outcome in experiment [2], in experiment [4], in experiment [6], in experiment [17] and in experiment [12] was inactive.

With `CCN(CC)CCOC(=O)C1(c2ccccc2)CCCC1`, the Potency result in experiment [1], in experiment [3], in experiment [5], in experiment [7], in experiment [8] and in experiment [9] was “inactive” throughout. The Potency result in experiment [10], in experiment [11], in experiment [13], in experiment [14], in experiment [15] and in experiment [16] was “inactive” in each case. The call in experiment [2], in [4], in [20], in [6] and in experiment [12] was inactive.

On to `Cc1ccc(C(C)c2ccc(C)c(C)c2)cc1C`, for which the Potency result in experiment [1], in experiment [3], in experiment [5], in experiment [7], in experiment [18] and in [8] was “inactive” in each case. The Potency result in [9], in [10], in experiment [11], in [13], in [14] and in experiment [15] was “inactive” in each case. The Potency result in experiment [16] is “inactive”. Further, the compound was called inactive in experiment [2], in [4], in experiment [17] and in [12].

Turning to `CC(=O)c1c(C)c([N+](=O)[O-])c(C(C)(C)C)c([N+](=O)[O-])c1C`, the Potency entry in experiment [1], in [3], in experiment [5], in [7], in experiment [8] and in experiment [9] was “inactive” each time. Besides, the Potency result in experiment [10], in experiment [11], in experiment [13], in [14], in experiment [15] and in experiment [16] was “inactive” each time. Also, the compound was classed as inactive in experiment [2], in experiment [4], in experiment [6], in experiment [17] and in [12].
